In PubChem BioAssay:
Results with a measured potency or affinity are listed apart. Values without a mark were called inactive.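 The calls were made as follows: active = signal drop whose fitted half-maximal concentration is at most twice the top valid dose, in every test run; inconclusive = mixed calls across runs, poor fit, or flat 30 to 70% inhibition; inactive = wrong direction, flat within 30%, or potency beyond limit.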

Assay: RMG-1 ovarian cancer cell viability loss – cherry-pick, dose response (AID 687029);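 also: cells exposed to compound for 96 hours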
Details: RMG-1 viability, CellTiterGlo ATP luminescence, 96 h; series mostly up to 35 µM; activity change, negative = inhibition: at the top concentration

Row | SMILES | activity change, negative = inhibition
1 | C[C@@H]1CCCCO[C@H](CN(C)Cc2ccc(C(F)(F)F)cc2)[C@H](C)CN([C@H](C)CO)C(=O)c2cc(NS(=O)(=O)c3ccc(F)cc3)ccc2O1 | -31.1%
2 | C[C@@H]1CN([C@H](C)CO)C(=O)c2cc(NC(=O)c3ccncc3)ccc2O[C@@H](C)CCCCO[C@H]1CN(C)Cc1ccc(C(F)(F)F)cc1 | 28.8%
3 | O=C(C[C@H]1CC[C@H]2[C@@H](COC[C@@H](O)CN2S(=O)(=O)c2ccccc2Cl)O1)N1CCC(Cc2ccccc2)CC1 | 21.6%
4 | C[C@@H]1CN([C@@H](C)CO)C(=O)c2ccccc2-c2ccccc2CO[C@H]1CN(C)Cc1ccccc1C(F)(F)F | 16%
5 | C[C@@H]1CN([C@@H](C)CO)S(=O)(=O)c2ccc(C#Cc3ccccc3F)cc2O[C@H]1CN(C)CC1CCOCC1 | 7.62%
6 | C[C@@H]1CN([C@@H](C)CO)C(=O)Cc2cc(NC(=O)Nc3ccc(C(F)(F)F)cc3)ccc2O[C@H]1CN(C)S(=O)(=O)c1ccc(F)cc1 | 21.8%
7 | C[C@@H]1CCCCO[C@H](CN(C)C(=O)Nc2ccc(F)cc2)[C@@H](C)CN([C@@H](C)CO)C(=O)c2cc(NC(=O)Nc3ccc(C(F)(F)F)cc3)ccc2O1 | 13.7%
8 | C[C@@H]1CCCCO[C@@H](CN(C)Cc2ccc(C(F)(F)F)cc2)[C@H](C)CN([C@H](C)CO)C(=O)c2cc(NS(=O)(=O)c3ccc(Cl)cc3)ccc2O1 | 0.339%
9 | C[C@@H]1CCCCO[C@@H](CN(C)C(=O)C2CCCCC2)[C@H](C)CN([C@H](C)CO)C(=O)c2cc(NC(=O)Nc3ccc(F)cc3)ccc2O1 | 3.68%
10 | C[C@H](CO)N1C[C@H](C)[C@H](CN(C)Cc2ccc(Cl)c(Cl)c2)Oc2c(NS(=O)(=O)c3ccc(Cl)cc3)cccc2C1=O | 29.7%
11 | C[C@@H]1CCCCO[C@@H](CN(C)Cc2ccc(Cl)c(Cl)c2)[C@H](C)CN([C@@H](C)CO)C(=O)c2cc(NC(=O)Cc3ccccc3)ccc2O1 | 0.895%
12 | C[C@H](CO)N1C[C@H](C)[C@H](CN(C)Cc2ccc3c(c2)OCO3)Oc2ccc(NC(=O)Nc3cccc4ccccc34)cc2C1=O | 14.7%
13 | COc1ccccc1-c1ccc2c(c1)[C@H]1[C@H](CCN1S(=O)(=O)c1ccccc1F)[C@H](CO)N2 | 18.9%
14 | C[C@@H]1CN([C@H](C)CO)C(=O)c2cc(NC(=O)c3ccccc3)ccc2O[C@@H](C)CCCCO[C@H]1CN(C)Cc1ccc(C(F)(F)F)cc1 | 22.2%
15 | C[C@H]1CCCCO[C@@H](CN(C)C(=O)c2ccccc2)[C@@H](C)CN([C@@H](C)CO)C(=O)c2cc(NC(=O)Nc3ccc(C(F)(F)F)cc3)ccc2O1 | 8.83%
16 | Cc1ccc(S(=O)(=O)N(C)C[C@H]2Oc3c(NC(=O)Nc4ccc(F)cc4)cccc3C(=O)N([C@@H](C)CO)C[C@H]2C)cc1 | 13.1%
17 | O=S(=O)(c1ccc(F)cc1)N1C[C@H]2[C@@H](c3ccccc31)[C@H](CO)N2Cc1ccccc1Cl | 24.4%
18 | Cc1ccc(S(=O)(=O)N(C)C[C@H]2OCCCC[C@@H](C)Oc3ccc(NS(=O)(=O)c4ccc(F)cc4)cc3C(=O)N([C@@H](C)CO)C[C@H]2C)cc1 | 1.25% [at 30 µM]
19 | C[C@H](CO)N1C[C@H](C)[C@@H](CN(C)CC2CCCCC2)Oc2ccc(NC(=O)Nc3ccc4c(c3)OCO4)cc2CC1=O | 6.42%
20 | O=C(C[C@@H]1C[C@H]2c3cc(NC(=O)C4CCOCC4)ccc3O[C@H]2[C@H](CO)O1)NCc1ccc(Oc2ccccc2)cc1 | 5.84%

Row | SMILES | activity change, negative = inhibition
21 | C[C@H]1CCCCO[C@@H](CN(C)Cc2ccc(C(F)(F)F)cc2)[C@@H](C)CN([C@@H](C)CO)C(=O)c2cc(NS(=O)(=O)c3cccs3)ccc2O1 | 5.05%
22 | C[C@H](CO)N1C[C@H](C)[C@@H](CN(C)Cc2ccc(Cl)c(Cl)c2)OCCCC[C@H](C)Oc2ccc(NC(=O)Nc3ccc(C(F)(F)F)cc3)cc2C1=O | 23%
23 | C[C@@H]1CCCCO[C@H](CN(C)C(=O)C2CCCCC2)[C@@H](C)CN([C@@H](C)CO)C(=O)c2cc(NC(=O)Nc3ccccc3)ccc2O1 | 27.5%
24 | C[C@@H]1CN([C@H](C)CO)C(=O)Cc2cc(NC(=O)Nc3ccc(F)cc3)ccc2O[C@@H]1CN(C)Cc1ccc(Cl)c(Cl)c1 | 19.3%
25 | C[C@H]1CN([C@@H](C)CO)C(=O)CCCn2nncc2CO[C@@H]1CN(C)C(=O)Nc1ccc(-c2cccs2)cc1 | 20.8%
26 | C[C@@H]1CCCCO[C@H](CN(C)CC2CCCCC2)[C@H](C)CN([C@H](C)CO)C(=O)c2cc(NS(=O)(=O)c3ccc(Cl)cc3)ccc2O1 | 27.9%
27 | Cc1cccc(S(=O)(=O)N2CC[C@@H]3[C@H](CO)Nc4ccc(C5=CCCCC5)cc4[C@@H]32)c1 | 25.2%
28 | C[C@H]1CN([C@@H](C)CO)C(=O)c2c(c3ccccc3n2C)-c2ccccc2CO[C@@H]1CN(C)Cc1ccc(-c2ccccc2)cc1 | 13.3% [at 30 µM]
29 | C[C@@H]1CN([C@@H](C)CO)C(=O)c2c(c3ccccc3n2C)-c2ccccc2CO[C@H]1CN(C)C(=O)Nc1ccc2c(c1)OCO2 | 18.6%
30 | CN1c2ccc(C#Cc3cccnc3)cc2[C@@H]2[C@@H](CCN2C(=O)Cc2cccnc2)[C@@H]1CO | 8.76%
31 | C[C@@H]1CN([C@@H](C)CO)C(=O)c2cc(NS(=O)(=O)c3ccc(F)cc3)ccc2O[C@@H](C)CCCCO[C@H]1CN(C)Cc1ccc(C(F)(F)F)cc1 | 4.53%
32 | C[C@@H]1CN([C@@H](C)CO)C(=O)c2cc(NC(=O)Nc3ccc(C(F)(F)F)cc3)ccc2O[C@@H](C)CCCCO[C@H]1CN(C)Cc1ccc(Cl)c(Cl)c1 | 14.7%
33 | C[C@H](CO)N1C[C@H](C)[C@@H](CN(C)Cc2ccc(C(F)(F)F)cc2)Oc2ccc(NS(=O)(=O)c3ccc(F)cc3)cc2CC1=O | 27.2% [at 30 µM]
34 | C[C@@H]1CCCCO[C@@H](CN(C)C(=O)C2CCCCC2)[C@H](C)CN([C@H](C)CO)C(=O)c2cc(NS(=O)(=O)c3ccc(Cl)cc3)ccc2O1 | 18.3%
35 | COc1cccc(-c2ccc3c(c2)[C@@H]2[C@@H](CCN2C(=O)NC2CCCCC2)[C@H](CO)N3C)c1 | 12.6%
36 | C[C@@H]1CCCCO[C@@H](CN(C)Cc2ccccc2)[C@@H](C)CN([C@H](C)CO)C(=O)c2cc(NC(=O)Nc3ccc(C(F)(F)F)cc3)ccc2O1 | 26.3%
37 | C[C@@H]1CN([C@H](C)CO)C(=O)Cc2cc(NC(=O)Nc3ccc(F)cc3)ccc2O[C@H]1CN(C)C(=O)Nc1ccc(C(F)(F)F)cc1 | 18.6%
38 | C[C@H](CO)N1C[C@H](C)[C@@H](CN(C)Cc2ccc(Oc3ccccc3)cc2)OCc2ccccc2-c2c(n(C)c3ccccc23)C1=O | 24.8%
39 | C[C@@H]1CCCCO[C@@H](CN(C)CC2CCCCC2)[C@@H](C)CN([C@@H](C)CO)C(=O)c2cc(NC(=O)Nc3ccc(C(F)(F)F)cc3)ccc2O1 | 10.5%
40 | C[C@H]1CCCCO[C@H](CN(C)S(=O)(=O)c2ccc(Cl)cc2)[C@@H](C)CN([C@@H](C)CO)C(=O)c2cc(NS(=O)(=O)c3ccc(Cl)cc3)ccc2O1 | 17.4%
